# Data as given in ChEMBL document CHEMBL1961873, “Compounds: GSK PKIS; Assays: Nanosyn kinase panel” (2012).
# How the values were obtained:
# [1] = target: T1, Tyrosine-protein kinase ITK/TSK (Homo sapiens) (UniProt Q08881); conditions: at 1 µM;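 note: values are mean percent inhibition of ITK from the GSK PKIS screen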
# T1 sequence (whole entry): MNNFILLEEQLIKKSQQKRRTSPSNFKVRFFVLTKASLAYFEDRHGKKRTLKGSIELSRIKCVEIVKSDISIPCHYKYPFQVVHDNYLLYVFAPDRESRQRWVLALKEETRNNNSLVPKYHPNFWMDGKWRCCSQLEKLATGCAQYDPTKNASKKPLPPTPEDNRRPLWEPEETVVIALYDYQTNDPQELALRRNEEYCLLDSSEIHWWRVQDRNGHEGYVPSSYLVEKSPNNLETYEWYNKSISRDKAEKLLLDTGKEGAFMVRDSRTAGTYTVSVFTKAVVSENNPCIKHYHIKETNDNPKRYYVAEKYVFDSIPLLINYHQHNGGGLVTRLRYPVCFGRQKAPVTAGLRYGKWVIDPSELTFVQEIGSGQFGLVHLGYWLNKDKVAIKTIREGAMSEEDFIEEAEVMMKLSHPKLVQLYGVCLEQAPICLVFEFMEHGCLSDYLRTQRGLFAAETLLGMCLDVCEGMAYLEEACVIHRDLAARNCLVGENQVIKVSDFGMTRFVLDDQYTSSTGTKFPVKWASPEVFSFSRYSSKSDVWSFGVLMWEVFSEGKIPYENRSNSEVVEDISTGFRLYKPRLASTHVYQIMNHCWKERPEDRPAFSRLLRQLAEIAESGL
# [2] = target: Tyrosine-protein kinase JAK1 (Homo sapiens) (UniProt P23458); conditions: at 0.1 µM
# [3] = target: Tyrosine-protein kinase JAK1 (Homo sapiens) (UniProt P23458); conditions: at 1 µM
# [4] = target: Tyrosine-protein kinase JAK2 (Homo sapiens) (UniProt O60674); conditions: at 0.1 µM
# [5] = target: Tyrosine-protein kinase JAK2 (Homo sapiens) (UniProt O60674); conditions: at 1 µM
# [6] = target: T2, Tyrosine-protein kinase JAK3 (Homo sapiens) (UniProt P52333); conditions: at 0.1 µM
# T2 sequence (whole entry): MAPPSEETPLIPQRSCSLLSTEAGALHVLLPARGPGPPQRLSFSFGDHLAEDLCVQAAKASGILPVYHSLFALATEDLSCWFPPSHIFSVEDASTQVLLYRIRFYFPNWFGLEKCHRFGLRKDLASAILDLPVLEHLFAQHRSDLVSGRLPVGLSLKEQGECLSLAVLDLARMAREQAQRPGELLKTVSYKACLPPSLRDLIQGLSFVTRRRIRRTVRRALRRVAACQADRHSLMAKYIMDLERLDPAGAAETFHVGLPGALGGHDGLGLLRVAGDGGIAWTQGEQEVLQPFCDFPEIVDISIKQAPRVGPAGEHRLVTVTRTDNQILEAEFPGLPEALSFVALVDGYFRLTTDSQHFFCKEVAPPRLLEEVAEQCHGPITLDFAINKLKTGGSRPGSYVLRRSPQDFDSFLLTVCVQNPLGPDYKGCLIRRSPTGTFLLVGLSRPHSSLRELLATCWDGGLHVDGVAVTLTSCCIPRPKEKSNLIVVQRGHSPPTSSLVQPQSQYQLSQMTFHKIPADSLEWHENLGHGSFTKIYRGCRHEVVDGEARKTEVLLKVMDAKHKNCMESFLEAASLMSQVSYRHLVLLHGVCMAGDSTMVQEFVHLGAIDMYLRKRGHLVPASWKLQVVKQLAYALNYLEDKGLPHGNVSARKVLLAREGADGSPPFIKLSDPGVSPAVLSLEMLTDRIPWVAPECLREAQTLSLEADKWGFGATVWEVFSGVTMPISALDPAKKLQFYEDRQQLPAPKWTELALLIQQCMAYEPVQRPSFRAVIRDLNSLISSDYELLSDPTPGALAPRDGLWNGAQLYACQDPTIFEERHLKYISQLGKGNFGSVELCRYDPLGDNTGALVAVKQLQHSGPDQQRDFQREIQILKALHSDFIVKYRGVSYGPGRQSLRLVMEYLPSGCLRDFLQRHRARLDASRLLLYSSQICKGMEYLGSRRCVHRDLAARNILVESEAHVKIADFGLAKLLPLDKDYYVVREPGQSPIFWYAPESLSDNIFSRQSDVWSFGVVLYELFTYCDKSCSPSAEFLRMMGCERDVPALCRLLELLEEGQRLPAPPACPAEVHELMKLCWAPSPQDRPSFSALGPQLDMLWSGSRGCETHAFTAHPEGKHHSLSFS
# [7] = target: T2, Tyrosine-protein kinase JAK3 (Homo sapiens); conditions: at 1 µM
# [8] = target: Vascular endothelial growth factor receptor 2 (Homo sapiens) (UniProt P35968); conditions: at 0.1 µM
# [9] = target: Vascular endothelial growth factor receptor 2 (Homo sapiens) (UniProt P35968); conditions: at 1 µM
# [10] = target: Mast/stem cell growth factor receptor Kit (Homo sapiens) (UniProt P10721); conditions: at 0.1 µM
# [11] = target: Mast/stem cell growth factor receptor Kit (Homo sapiens) (UniProt P10721); conditions: at 1 µM
# [12] = system: Mast/stem cell growth factor receptor Kit (Homo sapiens), P10721 [D816V]; conditions: at 0.1 µM
# [13] = system: Mast/stem cell growth factor receptor Kit (Homo sapiens), P10721 [D816V]; conditions: at 1 µM
# [14] = system: Mast/stem cell growth factor receptor Kit (Homo sapiens), P10721 [T670I]; conditions: at 0.1 µM
# [15] = system: Mast/stem cell growth factor receptor Kit (Homo sapiens), P10721 [T670I]; conditions: at 1 µM
# [16] = system: Mast/stem cell growth factor receptor Kit (Homo sapiens), P10721 [V560G]; conditions: at 0.1 µM
# [17] = system: Mast/stem cell growth factor receptor Kit (Homo sapiens), P10721 [V560G]; conditions: at 1 µM
# [18] = target: Tyrosine-protein kinase Lck (Homo sapiens) (UniProt P06239); conditions: at 0.1 µM
# [19] = target: Tyrosine-protein kinase Lck (Homo sapiens) (UniProt P06239); conditions: at 1 µM
# [20] = target: Leukocyte tyrosine kinase receptor (Homo sapiens) (UniProt P29376); conditions: at 0.1 µM
# Sequence of Leukocyte tyrosine kinase receptor (Homo sapiens) (P29376 whole entry): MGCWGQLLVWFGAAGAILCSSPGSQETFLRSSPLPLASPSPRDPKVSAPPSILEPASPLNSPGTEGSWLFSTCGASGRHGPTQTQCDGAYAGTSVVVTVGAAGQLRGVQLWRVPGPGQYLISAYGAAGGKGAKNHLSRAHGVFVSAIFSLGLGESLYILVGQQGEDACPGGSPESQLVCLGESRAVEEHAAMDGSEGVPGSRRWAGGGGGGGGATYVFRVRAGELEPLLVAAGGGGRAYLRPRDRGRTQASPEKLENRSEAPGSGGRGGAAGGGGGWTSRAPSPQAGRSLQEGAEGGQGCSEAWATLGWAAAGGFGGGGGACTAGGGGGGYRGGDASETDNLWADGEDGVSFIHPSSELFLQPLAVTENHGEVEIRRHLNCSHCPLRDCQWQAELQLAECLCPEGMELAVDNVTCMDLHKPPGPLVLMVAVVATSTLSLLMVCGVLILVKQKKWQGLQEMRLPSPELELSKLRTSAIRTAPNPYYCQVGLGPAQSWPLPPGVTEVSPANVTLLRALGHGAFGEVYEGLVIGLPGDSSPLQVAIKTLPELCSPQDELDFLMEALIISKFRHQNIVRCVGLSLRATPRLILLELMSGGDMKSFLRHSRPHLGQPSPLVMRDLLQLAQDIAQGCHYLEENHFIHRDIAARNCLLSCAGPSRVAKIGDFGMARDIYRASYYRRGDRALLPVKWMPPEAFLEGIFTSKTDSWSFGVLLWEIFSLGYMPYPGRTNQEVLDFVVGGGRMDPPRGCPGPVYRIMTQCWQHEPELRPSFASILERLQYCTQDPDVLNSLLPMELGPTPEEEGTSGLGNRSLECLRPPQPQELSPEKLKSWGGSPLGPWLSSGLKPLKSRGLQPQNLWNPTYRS
# Sequence of Tyrosine-protein kinase JAK2 (Homo sapiens) (O60674 whole entry): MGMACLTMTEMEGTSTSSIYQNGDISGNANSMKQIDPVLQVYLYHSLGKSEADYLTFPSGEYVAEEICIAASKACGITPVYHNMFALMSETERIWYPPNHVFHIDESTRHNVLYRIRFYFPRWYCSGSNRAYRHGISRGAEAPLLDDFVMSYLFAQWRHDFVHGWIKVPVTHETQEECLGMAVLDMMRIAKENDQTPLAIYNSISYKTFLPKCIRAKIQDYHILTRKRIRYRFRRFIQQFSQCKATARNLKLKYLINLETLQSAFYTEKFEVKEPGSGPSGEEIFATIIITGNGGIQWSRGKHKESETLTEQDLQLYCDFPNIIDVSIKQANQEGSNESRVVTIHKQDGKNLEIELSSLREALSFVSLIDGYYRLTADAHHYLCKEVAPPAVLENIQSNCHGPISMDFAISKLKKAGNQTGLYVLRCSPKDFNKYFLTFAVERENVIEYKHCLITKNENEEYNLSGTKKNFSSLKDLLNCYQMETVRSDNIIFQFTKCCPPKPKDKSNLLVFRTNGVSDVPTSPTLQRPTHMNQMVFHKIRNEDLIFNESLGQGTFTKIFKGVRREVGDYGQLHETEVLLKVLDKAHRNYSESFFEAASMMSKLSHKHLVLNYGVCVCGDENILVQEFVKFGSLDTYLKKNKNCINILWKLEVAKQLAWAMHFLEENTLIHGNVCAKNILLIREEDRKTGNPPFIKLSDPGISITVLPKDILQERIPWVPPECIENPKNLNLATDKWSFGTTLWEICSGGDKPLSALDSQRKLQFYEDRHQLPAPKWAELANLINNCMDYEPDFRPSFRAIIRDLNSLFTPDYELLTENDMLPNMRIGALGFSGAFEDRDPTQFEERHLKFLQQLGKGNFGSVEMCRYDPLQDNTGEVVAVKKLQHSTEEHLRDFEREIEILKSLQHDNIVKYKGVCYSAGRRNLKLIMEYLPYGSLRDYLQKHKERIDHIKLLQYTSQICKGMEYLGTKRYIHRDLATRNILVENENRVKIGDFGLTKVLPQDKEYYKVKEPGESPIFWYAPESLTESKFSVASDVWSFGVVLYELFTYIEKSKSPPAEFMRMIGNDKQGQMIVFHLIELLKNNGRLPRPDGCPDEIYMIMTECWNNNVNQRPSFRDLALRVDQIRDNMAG
# Sequence of Tyrosine-protein kinase Lck (Homo sapiens) (P06239 2-509 limits assumed): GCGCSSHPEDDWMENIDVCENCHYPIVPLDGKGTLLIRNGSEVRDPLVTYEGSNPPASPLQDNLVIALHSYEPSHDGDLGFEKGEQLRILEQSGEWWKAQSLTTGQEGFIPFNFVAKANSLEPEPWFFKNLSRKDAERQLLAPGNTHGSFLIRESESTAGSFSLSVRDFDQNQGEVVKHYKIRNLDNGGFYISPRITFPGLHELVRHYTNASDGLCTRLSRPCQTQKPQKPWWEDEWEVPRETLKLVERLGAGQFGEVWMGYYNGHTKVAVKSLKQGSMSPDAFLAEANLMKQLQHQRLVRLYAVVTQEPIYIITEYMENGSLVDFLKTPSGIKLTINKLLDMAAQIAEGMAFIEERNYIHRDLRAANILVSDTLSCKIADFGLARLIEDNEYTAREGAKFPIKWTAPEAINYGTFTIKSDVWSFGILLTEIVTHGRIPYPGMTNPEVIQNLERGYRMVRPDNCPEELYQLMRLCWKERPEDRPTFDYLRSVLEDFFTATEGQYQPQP
# Sequence of Mast/stem cell growth factor receptor Kit (Homo sapiens), P10721 [D816V] (P10721 whole entry D816V): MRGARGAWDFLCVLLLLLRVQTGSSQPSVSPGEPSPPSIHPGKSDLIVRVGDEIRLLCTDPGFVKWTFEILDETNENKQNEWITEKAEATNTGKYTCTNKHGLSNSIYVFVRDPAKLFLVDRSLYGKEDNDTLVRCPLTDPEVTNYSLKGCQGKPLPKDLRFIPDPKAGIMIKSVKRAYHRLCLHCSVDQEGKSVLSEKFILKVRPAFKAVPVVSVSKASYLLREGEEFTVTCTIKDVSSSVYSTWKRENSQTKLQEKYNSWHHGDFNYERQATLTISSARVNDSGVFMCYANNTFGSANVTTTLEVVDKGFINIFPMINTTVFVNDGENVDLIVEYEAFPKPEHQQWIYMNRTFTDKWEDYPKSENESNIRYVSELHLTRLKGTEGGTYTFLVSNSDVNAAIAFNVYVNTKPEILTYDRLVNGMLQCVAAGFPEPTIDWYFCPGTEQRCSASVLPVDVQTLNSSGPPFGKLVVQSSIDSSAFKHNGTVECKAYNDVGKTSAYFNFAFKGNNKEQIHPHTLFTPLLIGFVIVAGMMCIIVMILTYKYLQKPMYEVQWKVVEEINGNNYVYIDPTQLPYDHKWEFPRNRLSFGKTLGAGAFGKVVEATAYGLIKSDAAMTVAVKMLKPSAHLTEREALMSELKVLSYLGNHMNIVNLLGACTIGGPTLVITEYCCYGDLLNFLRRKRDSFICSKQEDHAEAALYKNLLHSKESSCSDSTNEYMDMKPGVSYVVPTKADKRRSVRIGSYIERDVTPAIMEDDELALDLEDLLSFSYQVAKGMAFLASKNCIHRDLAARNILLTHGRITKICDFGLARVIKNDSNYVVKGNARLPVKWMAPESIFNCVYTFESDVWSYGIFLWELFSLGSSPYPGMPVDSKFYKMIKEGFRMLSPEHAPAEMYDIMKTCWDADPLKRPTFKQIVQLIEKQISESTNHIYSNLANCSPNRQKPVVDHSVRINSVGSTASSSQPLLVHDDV
# Sequence of Mast/stem cell growth factor receptor Kit (Homo sapiens) (P10721 whole entry): as the sequence (P10721 whole entry D816V) above, with V816D counted along it
# Sequence of Mast/stem cell growth factor receptor Kit (Homo sapiens), P10721 [T670I] (P10721 whole entry T670I): as the sequence (P10721 whole entry D816V) above, with T670I, V816D counted along it
# Sequence of Mast/stem cell growth factor receptor Kit (Homo sapiens), P10721 [V560G] (P10721 whole entry V560G): as the sequence (P10721 whole entry D816V) above, with V560G, V816D counted along it
# Sequence of Tyrosine-protein kinase JAK1 (Homo sapiens) (P23458 whole entry): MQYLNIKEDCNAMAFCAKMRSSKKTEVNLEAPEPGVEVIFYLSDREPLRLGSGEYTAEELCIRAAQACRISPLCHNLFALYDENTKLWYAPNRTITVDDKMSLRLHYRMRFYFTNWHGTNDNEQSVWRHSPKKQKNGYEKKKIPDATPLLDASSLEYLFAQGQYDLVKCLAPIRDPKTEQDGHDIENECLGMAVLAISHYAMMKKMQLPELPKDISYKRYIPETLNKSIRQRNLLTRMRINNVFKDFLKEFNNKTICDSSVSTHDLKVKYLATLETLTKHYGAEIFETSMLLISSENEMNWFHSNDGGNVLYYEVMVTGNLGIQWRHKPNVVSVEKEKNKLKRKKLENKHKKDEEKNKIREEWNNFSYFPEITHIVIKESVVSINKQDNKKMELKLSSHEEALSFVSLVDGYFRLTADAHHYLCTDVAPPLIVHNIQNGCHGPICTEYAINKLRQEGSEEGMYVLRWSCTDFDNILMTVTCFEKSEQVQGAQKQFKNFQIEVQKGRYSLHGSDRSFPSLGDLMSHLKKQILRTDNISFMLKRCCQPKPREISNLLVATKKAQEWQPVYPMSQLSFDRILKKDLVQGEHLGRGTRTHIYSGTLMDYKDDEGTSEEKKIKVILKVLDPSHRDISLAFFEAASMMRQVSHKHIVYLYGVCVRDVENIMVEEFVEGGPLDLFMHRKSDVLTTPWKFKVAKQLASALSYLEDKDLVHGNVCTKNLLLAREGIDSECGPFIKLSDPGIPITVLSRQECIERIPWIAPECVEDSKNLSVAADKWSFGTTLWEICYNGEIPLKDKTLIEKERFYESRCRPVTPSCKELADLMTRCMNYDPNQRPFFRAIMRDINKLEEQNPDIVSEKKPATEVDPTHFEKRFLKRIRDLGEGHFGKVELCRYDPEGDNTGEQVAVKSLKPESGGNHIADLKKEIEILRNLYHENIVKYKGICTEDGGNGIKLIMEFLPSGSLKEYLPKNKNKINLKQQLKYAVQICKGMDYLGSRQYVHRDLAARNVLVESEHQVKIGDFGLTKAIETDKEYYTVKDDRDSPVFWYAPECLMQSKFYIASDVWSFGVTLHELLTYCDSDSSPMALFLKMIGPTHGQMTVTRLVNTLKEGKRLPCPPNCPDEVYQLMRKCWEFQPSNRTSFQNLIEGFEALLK
Compound,inhibition [1],inhibition [2],inhibition [3],inhibition [4],inhibition [5],inhibition [6],inhibition [7],inhibition [8],inhibition [9],inhibition [10],inhibition [11],inhibition [12],inhibition [13],inhibition [14],inhibition [15],inhibition [16],inhibition [17],inhibition [18],inhibition [19],inhibition [20]
CC(C)=Cc1cccc2c1/C(=N/Nc1ccc(S(N)(=O)=O)cc1)C(=O)N2,4.66%,2.53%,17.6%,2.18%,34.2%,5.65%,54.4%,8.9%,48.5%,14.1%,67.5%,2.15%,4.23%,5.7%,52.1%,4.73%,10.1%,3.66%,14.7%,1.87%
COc1cc(C=NNc2ncnc3c2cnn3-c2ccccc2)ccc1O,4.53%,2.76%,3.21%,1.26%,8.82%,-0.33%,4.39%,12.4%,49.6%,15%,67%,2.68%,8.84%,4.5%,37.6%,8.24%,12.3%,19.4%,63.9%,2.19%
O=C1NC(=O)C(c2ccccc2Cl)=C1Nc1cccc(O)c1,2.08%,3.43%,0.51%,2.97%,4.56%,0.39%,21.8%,4.45%,6.91%,0.48%,0.62%,2.13%,2.69%,-1.05%,-0.04%,0.38%,1.68%,2.08%,5.21%,0.86%
COc1ccc2cc(-c3c(-c4ccncc4)nc(-c4ccc([S+](C)[O-])cc4)n3C)ccc2c1 (stereo not drawn),3.22%,1.65%,-2.81%,0.86%,2.23%,-0.93%,0.05%,4.56%,17.8%,1.88%,-0.76%,1.61%,4.68%,-0.37%,-0.98%,2.62%,0.15%,2.55%,6.96%,2.55%
Nc1ncnc2occ(-c3ccc(NC(=O)Nc4cccc(C(F)(F)F)c4)cc3)c12,12.3%,0.84%,11.8%,1.98%,9.83%,-4.17%,-2.01%,73.5%,77.3%,94.9%,97.3%,3.24%,6.5%,72.5%,83.9%,104%,97.8%,12.1%,46.7%,7.15%
CN1CCC(C(=O)Nc2n[nH]c3nnc(-c4ccccc4)cc23)CC1,2.38%,4.13%,17.6%,1.08%,1.05%,-1.09%,-0.3%,2.34%,10.6%,4.36%,8.5%,7.35%,3.19%,4.77%,5.4%,-3.89%,1.05%,1.6%,4.09%,3.64%
CC1=C(C(=O)Nc2ccc3[nH]ncc3c2)C(c2ccc3ccccc3c2)CC(=O)N1 (stereo not drawn),14.2%,4.05%,29.5%,2.05%,25.8%,0.88%,30.9%,5.3%,12.5%,2.51%,7.55%,0.15%,-0.63%,1.53%,2.53%,1.45%,2.17%,21.1%,64.3%,2.82%
Cc1nn(C)c2cc(N(C)c3ccnc(Nc4cccc(S(N)(=O)=O)c4)n3)ccc12,8.33%,12.3%,54.9%,7.43%,59.5%,-0.24%,27.3%,45.4%,68.5%,47%,88%,2.13%,5.94%,5.8%,38.2%,4.37%,37.3%,14%,57.4%,5.42%
CC1=C(C(=O)Nc2ccc3[nH]ncc3c2)C(c2ccc(Cl)c(Cl)c2)CC(=O)N1 (stereo not drawn),0.67%,5.41%,36.6%,1.94%,23.5%,0.78%,18%,3.14%,5.12%,3.22%,2.48%,-0.94%,1.14%,0.21%,1.52%,2.42%,4.56%,4.63%,30%,1.06%
CNC(=O)c1cncc(/C=C/c2c(Cl)cccc2Cl)c1,-1.73%,2.61%,2.48%,1.58%,2.6%,-4.61%,-3.71%,6.02%,13.1%,5.81%,33.4%,2.74%,1.88%,0.36%,0.46%,-1.49%,10.9%,1.21%,9.89%,3.47%
CCCN1CCC(Oc2cc(Nc3nc(Nc4cccc(F)c4C(N)=O)c4cc[nH]c4n3)c(OC)cc2Cl)CC1,1.18%,-1.95%,-2.49%,0.96%,1.42%,0.62%,1.56%,9.18%,18.5%,-0.76%,2.77%,-2.42%,-0.61%,-1.82%,3.06%,5.14%,6.37%,-0.28%,4.94%,16.4%
COC(=O)Nc1nc2cc(Oc3ccc(NC(=O)Nc4cccc(C(=O)O)c4)cc3)ccc2[nH]1,-2.68%,2.43%,2.01%,-0.28%,4.54%,-3.56%,0.66%,–,–,2.05%,18.8%,1.22%,3.73%,-0.34%,2.75%,5.8%,15.5%,-2.73%,-2.81%,0.33%
N#Cc1c(NC(=O)c2cccc3ccccc23)sc2c1CCCC2,1.28%,3.98%,3.68%,1.62%,1.85%,-0.84%,1.51%,6.33%,9.83%,2.71%,0.84%,1.1%,2.67%,2.84%,1.87%,-1.27%,3.59%,2.98%,4.35%,2.58%
